# Results: PubChem BioAssay AID1159580 (chemical genetic matrix, 2015)
# The whole screen tested about 5,500 compounds, of which about 2,000 (36%) were called active. Another 18% or so got no clear call; they are omitted. The list shows a part of the results. Unmarked numbers belong to inactive results. No stated cut-off is given here; in the data, active means normalized growth mostly below about 0.91 (no sharp cut-off); inconclusive means no clear call, values can overlap the other calls; inactive means mostly above about 0.92.
# Experiment: chemical genetic growth profiling, strain panel (AID 1159580);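 further: tested at 20 µM; growth read once vehicle control cultures reached saturation at 30 °C; 1 = growth at the plate median or of vehicle wells; lower values mean less growth of the strain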
# Details: growth OD
smiles,measurement,setting,value
O=C(O)c1cccnc1,normalized growth,"S. cerevisiae deletion strains, locus YJR075W, strain HOC1, hits give low values",1.06
same,normalized growth,"S. cerevisiae deletion strains, locus YKL009W, strain mrt4, hits give low values",0.982
same,normalized growth,"S. cerevisiae deletion strains, locus YKL068W, hits give low values",0.991
same,normalized growth,"S. cerevisiae deletion strains, locus YKL085W, strain MDH1 (second series), hits give low values",1.01
same,normalized growth,"S. cerevisiae deletion strains, locus YKL085W, strain MDH1, hits give low values",1.01
same,normalized growth,"S. cerevisiae deletion strains, locus YKL160W, strain elf1, hits give low values",1.01
same,normalized growth,"S. cerevisiae deletion strains, locus YKL190W, strain CNB1, hits give low values",0.997
same,normalized growth,"S. cerevisiae deletion strains, locus YKR001C, strain vps1, hits give low values",0.986
same,normalized growth,"S. cerevisiae deletion strains, locus YKR026C, strain gcn3, hits give low values",0.988
same,normalized growth,"S. cerevisiae deletion strains, locus YKR091W, strain srl3, hits give low values",0.996
same,normalized growth,"S. cerevisiae deletion strains, locus YLL001W, strain dnm1, hits give low values",0.999
same,normalized growth,"S. cerevisiae deletion strains, locus YLL026W, hits give low values",1
same,normalized growth,"S. cerevisiae deletion strains, locus YLL041C, strain sdh2, hits give low values",0.992
same,normalized growth,"S. cerevisiae deletion strains, locus YLR027C, strain aat2, hits give low values",1
same,normalized growth,"S. cerevisiae deletion strains, locus YLR039C, strain RIC1, hits give low values",0.982
same,normalized growth,"S. cerevisiae deletion strains, locus YLR058C, strain SHM2, hits give low values",0.981
same,normalized growth,"S. cerevisiae deletion strains, locus YLR102C, strain apc9, hits give low values",0.997
same,normalized growth,"S. cerevisiae deletion strains, locus YLR113W, strain HOG1, hits give low values",0.995
same,normalized growth,"S. cerevisiae deletion strains, locus YLR221C, strain rsa3, hits give low values",1.02
same,normalized growth,"S. cerevisiae deletion strains, locus YLR258W, strain gsy2, hits give low values",1.01
same,normalized growth,"S. cerevisiae deletion strains, locus YLR262C, strain YPT6 (second series), hits give low values",1.01
same,normalized growth,"S. cerevisiae deletion strains, locus YLR262C, strain YPT6, hits give low values",0.941
same,normalized growth,"S. cerevisiae deletion strains, locus YLR268W, strain sec22, hits give low values",1.13 [resistant] (active)
same,normalized growth,"S. cerevisiae deletion strains, locus YLR320W, strain mms22, hits give low values",1.02
same,normalized growth,"S. cerevisiae deletion strains, locus YLR330W, strain CHS5, hits give low values",0.999
same,normalized growth,"S. cerevisiae deletion strains, locus YLR342W, strain FKS1 (second series), hits give low values",0.999
same,normalized growth,"S. cerevisiae deletion strains, locus YLR342W, strain FKS1, hits give low values",0.992
same,normalized growth,"S. cerevisiae deletion strains, locus YLR357W, strain rsc2, hits give low values",0.991
same,normalized growth,"S. cerevisiae deletion strains, locus YLR370C, strain arc18, hits give low values",1
same,normalized growth,"S. cerevisiae deletion strains, locus YLR371W, strain rom2, hits give low values",0.985
same,normalized growth,"S. cerevisiae deletion strains, locus YLR384C, strain iki3, hits give low values",1.01
same,normalized growth,"S. cerevisiae deletion strains, locus YLR418C, strain cdc73, hits give low values",1.04
same,normalized growth,"S. cerevisiae deletion strains, locus YML016C, strain PPZ1, hits give low values",1.01
same,normalized growth,"S. cerevisiae deletion strains, locus YML032C, strain rad52, hits give low values",1.05
same,normalized growth,"S. cerevisiae deletion strains, locus YML120C, strain ndi1, hits give low values",0.993
same,normalized growth,"S. cerevisiae deletion strains, locus YML124C, strain tub3, hits give low values",0.995
same,normalized growth,"S. cerevisiae deletion strains, locus YMR058W, strain fet3, hits give low values",0.996
same,normalized growth,"S. cerevisiae deletion strains, locus YMR078C, strain ctf18, hits give low values",0.991
same,normalized growth,"S. cerevisiae deletion strains, locus YMR125W, strain sto1, hits give low values",0.979
same,normalized growth,"S. cerevisiae deletion strains, locus YMR129W, hits give low values",0.97
same,normalized growth,"S. cerevisiae deletion strains, locus YMR205C, strain PFK2, hits give low values",1.04
same,normalized growth,"S. cerevisiae deletion strains, locus YMR223W, strain ubp8, hits give low values",1
same,normalized growth,"S. cerevisiae deletion strains, locus YMR231W, strain pep5, hits give low values",1
same,normalized growth,"S. cerevisiae deletion strains, locus YMR263W, strain SAP30, hits give low values",1.01
same,normalized growth,"S. cerevisiae deletion strains, locus YMR307W, strain GAS1, hits give low values",0.938
same,normalized growth,"S. cerevisiae deletion strains, locus YNL067W, strain RPL9B, hits give low values",1.03
same,normalized growth,"S. cerevisiae deletion strains, locus YNL071W, strain lat1, hits give low values",0.975
same,normalized growth,"S. cerevisiae deletion strains, locus YNL128W, strain TEP1, hits give low values",0.971
same,normalized growth,"S. cerevisiae deletion strains, locus YNL153C, strain GIM3, hits give low values",1.03
same,normalized growth,"S. cerevisiae deletion strains, locus YNL183C, strain NPR1, hits give low values",0.961
same,normalized growth,"S. cerevisiae deletion strains, locus YNL209W, strain ssb2, hits give low values",0.99
same,normalized growth,"S. cerevisiae deletion strains, locus YNL233W, strain BNI4, hits give low values",1.05
same,normalized growth,"S. cerevisiae deletion strains, locus YNL248C, strain rpa49, hits give low values",1.01
same,normalized growth,"S. cerevisiae deletion strains, locus YNL250W, strain rad50, hits give low values",0.991
same,normalized growth,"S. cerevisiae deletion strains, locus YNL271C, strain bni1, hits give low values",0.992
same,normalized growth,"S. cerevisiae deletion strains, locus YNL298W, strain CLA4, hits give low values",0.977
same,normalized growth,"S. cerevisiae deletion strains, locus YNL307C, strain MCK1, hits give low values",1.02
same,normalized growth,"S. cerevisiae deletion strains, locus YNL322C, strain KRE1 (second series), hits give low values",0.997
same,normalized growth,"S. cerevisiae deletion strains, locus YNL322C, strain KRE1, hits give low values",0.996
same,normalized growth,"S. cerevisiae deletion strains, locus YNR049C, strain mso1, hits give low values",0.994
same,normalized growth,"S. cerevisiae deletion strains, locus YNR052C, strain pop2, hits give low values",1
same,normalized growth,"S. cerevisiae deletion strains, locus YOL006C, strain TOP1, hits give low values",1.03
same,normalized growth,"S. cerevisiae deletion strains, locus YOL012C, strain htz1",1.06
same,normalized growth,"S. cerevisiae deletion strains, locus YOL147C, strain pex11, hits give low values",1
same,normalized growth,"S. cerevisiae deletion strains, locus YOR001W, strain rrp6, hits give low values",0.977
same,normalized growth,"S. cerevisiae deletion strains, locus YOR061W, strain CKA2, hits give low values",0.97
same,normalized growth,"S. cerevisiae deletion strains, locus YOR069W, strain VPS5, hits give low values",0.996
same,normalized growth,"S. cerevisiae deletion strains, locus YOR070C, strain gyp1, hits give low values",1
same,normalized growth,"S. cerevisiae deletion strains, locus YOR080W, strain dia2, hits give low values",0.993
same,normalized growth,"S. cerevisiae deletion strains, locus YOR083W, strain WHI5, hits give low values",1.03
same,normalized growth,"S. cerevisiae deletion strains, locus YOR106W, strain vam3, hits give low values",1.05
same,normalized growth,"S. cerevisiae deletion strains, locus YOR136W, strain idh2, hits give low values",1
same,normalized growth,"S. cerevisiae deletion strains, locus YOR144C, strain elg1, hits give low values",0.995
same,normalized growth,"S. cerevisiae deletion strains, locus YOR184W, strain ser1, hits give low values",1.03
same,normalized growth,"S. cerevisiae deletion strains, locus YOR231W, strain MKK1, hits give low values",1.01
same,normalized growth,"S. cerevisiae deletion strains, locus YOR265W, strain rbl2, hits give low values",1
same,normalized growth,"S. cerevisiae deletion strains, locus YOR270C, strain vph1, hits give low values",0.978
same,normalized growth,"S. cerevisiae deletion strains, locus YOR290C, strain snf2, hits give low values",0.996
same,normalized growth,"S. cerevisiae deletion strains, locus YOR316C, strain cot1, hits give low values",0.998
same,normalized growth,"S. cerevisiae deletion strains, locus YPL051W, strain arl3, hits give low values",1.05
same,normalized growth,"S. cerevisiae deletion strains, locus YPL055C, strain LGE1, hits give low values",1.01
same,normalized growth,"S. cerevisiae deletion strains, locus YPL078C, strain atp4, hits give low values",0.999
same,normalized growth,"S. cerevisiae deletion strains, locus YPL106C, strain sse1, hits give low values",1.03
same,normalized growth,"S. cerevisiae deletion strains, locus YPL240C, strain hsp82, hits give low values",1.01
same,normalized growth,"S. cerevisiae deletion strains, locus YPL241C, strain CIN2, hits give low values",0.992
same,normalized growth,"S. cerevisiae deletion strains, locus YPL256C, strain CLN2, hits give low values",1.01
same,normalized growth,"S. cerevisiae deletion strains, locus YPR119W, strain clb2, hits give low values",0.998
same,normalized growth,"S. cerevisiae deletion strains, locus YPR141C, strain kar3, hits give low values",0.991
same,normalized growth,"S. cerevisiae deletion strains, locus YPR163C, strain tif3, hits give low values",0.995
same,normalized growth,"S. cerevisiae deletion strains, locus YPR167C, strain met16, hits give low values",1
same,normalized growth,"S. cerevisiae deletion strains, strain wtn01, hits give low values",1.04
same,normalized growth,"S. cerevisiae strains, strain wild type, hits give low values",0.995
